# Source: PubChem BioAssay (NCATS)
# Where “and” joins values, the source holds several entries; their conditions need not be identical. Equal values may be shown once. Results filed as inconclusive are left out. Entries that show only a call come without a potency. Calls of active or inactive are those of the source. Unless noted, calls come from the whole dose curve; as a rule, active = well fitted curve in the direction sought with a large enough effect; inconclusive = small, poorly fitted or top-dose-only effect, or another doubt; inactive = no such curve, though single readings can be large; an effect the other way counts as inactive or inconclusive.
# Assays:
# [1] = biological target: Glucocorticoid receptor (Homo sapiens) (UniProt P04150); assay: qHTS assay for small molecule antagonists of glucocorticoid receptor signaling (AID 588533; active = well fitted inhibition curve with a large enough effect in the signal ratio, with a control signal flat, not every such curve was filed as active; the % refers to the signal ratio;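 note: cells stimulated with 2 nM dexamethasone as agonist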)
# Summary of the method: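 Antagonist-mode qHTS: compound titrations added to GRE-bla HeLa cells, then dexamethasone 2 nM final; 18 h, 37 C. CCF4 FRET fluorescence normalized to dexamethasone and DMSO; IC50 from Hill fit.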
# [2] = qHTS assay for small molecule antagonists of peroxisome proliferator-activated receptor delta signaling (AID 588535; active = well fitted inhibition curve with a large enough effect in the signal ratio, with a control signal flat, not every such curve was filed as active; the % refers to the signal ratio;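 for max response: cells co-treated with a PPAR-delta agonist as stimulator during compound exposure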); settings: HEK293T PPARd-UAS-bla, beta-lactamase FRET ratio, 18 h; 460 nm channel
# Summary of the method: (§1)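 Titrations were run on PPAR-delta-UAS-bla HEK293T cells in charcoal/dextran-stripped serum, incubated 18 h at 37 C. CCF4 fluorescence (460/530 nm) after 2 h RT; Hill equation yields IC50 and maximal response.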
# [3] = biological target: Peroxisome proliferator-activated receptor delta (Homo sapiens) (UniProt Q03181); assay: as above
# Summary of the method: as §1
# [4] = Cellular Toxicity (caspase-3) HUV-EC-C (AID 656);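 note: cells exposed to compound for 16 h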
# Summary of the method: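 Read-out: luminescence proportional to caspase 3/7 activity, measured 20 min after adding Caspase-Glo 3/7 reagent. Cells (HUV-EC-C) had received compound for 16 hr at 37°C. Increases relative to DMSO and 100 uM tamoxifen gave concentration-response AC50 values.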
# [5] = Cellular Toxicity (caspase-3) Hek293 (AID 664);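 note: cells exposed to compound for 16 h at 37 °C before readout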
# Summary of the method: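 qHTS, HEK293 (human embryonic kidney), 16 h cpd exposure in complete medium. Caspase-3/7 activation = luminescence increase; normalized to DMSO/100 uM tamoxifen; Hill-fit AC50.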
# [6] = Cell Viability - LYMP2-001 (AID 921); note: nearly all actives have a fitted effect of over 70% in size; note: potency is the fitted concentration of half-maximal effect
# Summary of the method: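 qHTS, 1536-well; lymphoblastoid cells, 24 hr compound, 37 C; ATP by CellTiter-Glo, 30 min RT; luminescence; Hill-fit AC50.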
# [7] = Cell Viability - LYMP1-002 - Assay at 16 hr (AID 948)
# Summary of the method: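 Acute cytotoxicity is scored as a concentration-dependent fall in intracellular ATP in a human lymphoblastoid line (LYMP1-002) after 16 hr compound exposure at 37 C, measured by luciferase luminescence.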
# [8] = MultiTox-Fluor Cytotoxicity Assay - LYMP1-002 - Dead Cells (AID 960);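 note: cells exposed to compound for 16 h at 37 °C; nearly all actives have a fitted effect of over 60% in size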
# Summary of the method: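 Cells were plated, rested 5 hr, then treated with compound dilution series for 16 hr at 37 C. After adding substrate reagent and 60 min at room temperature, dead-cell protease fluorescence gave concentration-response curves fitted by the Hill equation.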
# [9] = MultiTox-Fluor Cytotoxicity Assay - LYMP1-003 - Live Cells (AID 962);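 note: cells exposed to compound for 16 hours at 37 °C; cytotoxic hits lower the live-cell protease signal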
# Summary of the method: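 Acute cytotoxicity is scored as a drop in live-cell protease activity in human lymphoblastoid LYMP1-003 cells after 16 hr compound exposure at 37 C. AC50 values come from Hill-equation modelling of concentration-response data.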
# [10] = Cell Viability - LYMP1-003 - Assay at 24 hr (AID 963)
# Summary of the method: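 Cytotoxicity is scored as a concentration-dependent fall in ATP-linked luciferase signal in human lymphoblastoid LYMP1-003 cells treated 24 hr at 37 C in complete culture medium.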
# [11] = Cell Viability - LYMP1-003 - Assay at 40 hr (AID 964); note: series mostly up to about 92 µM; nearly all actives have a fitted effect of over 60% in size
# Summary of the method: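 Luminescent ATP signal (CellTiter-Glo) served as the viability read-out after 40 hr compound treatment of human lymphoblastoid LYMP1-003 cells at 37 C. Decreases in ATP were fitted with the Hill equation to give AC50.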
# [12] = Cell Viability - LYMP2-004 (AID 966); note: nearly all actives have a fitted effect of over 65% in size
# Summary of the method: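 qHTS cytotoxicity: human lymphoblastoid line, 24 hr compound treatment, 37 C, complete medium. Viability read as cellular ATP via luciferase luminescence; tetraoctylammonium bromide served as positive control.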
# [13] = Cell Viability - LYMP2-002 (AID 977);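 note: series mostly up to about 92 µM; compound exposure lasted 24 h at 37 °C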
# Summary of the method: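 Human lymphoblastoid cells (2500/well) in complete medium were preincubated 5 hr at 37 C, then exposed to compounds for 24 hr at 37 C. Intracellular ATP was read by CellTiter-Glo luminescence; AC50 came from Hill-equation concentration-response fits.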
# [14] = Cell Viability - LYMP2-018 (AID 985);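 note: compound exposure lasted 24 hr at 37 °C; nearly all actives have a fitted effect of over 50% in size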
# Summary of the method: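 Seed 2500 lymphoblastoid cells per well, incubate 5 hr at 37 C, add compound and incubate 24 hr at 37 C, add CellTiter-Glo, wait 30 min at room temperature, then read luminescence.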
# [15] = Cell Viability - LYMP1-002 - Assay at 24 hr (AID 993)
# Summary of the method: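 Acute toxicity is measured as concentration-dependent loss of cellular ATP in a human lymphoblastoid line (Coriell LYMP1-002) after 24 h treatment in complete medium. ATP is quantified by luciferase luminescence and AC50 derived by Hill modelling.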
# [16] = Cell Viability - LYMP1-002 - Assay at 40 hr (AID 994); note: nearly all actives have a fitted effect of over 60% in size
# Summary of the method: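 Cells are plated at 2500 per well and rested 5 hr at 37 C. Compounds are added and incubated 40 hr at 37 C. CellTiter-Glo reagent is added for 30 min at room temperature before luminescence is read.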
# [17] = qHTS assay for small molecule antagonists of the retinoid-related orphan receptor gamma (ROR-gamma) signaling pathway - cell viability counter screen (AID 720652; active = well fitted curve in the direction sought with a large enough effect in the repeat runs; an effect the other way counts as inactive or inconclusive;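 note: CHO reporter cells with doxycycline-induced ROR-gamma expression; series mostly up to about 92 µM; compound exposure lasted 16 hr before ATP read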)
# Summary of the method: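 Steps: seed CHO cells bearing TET-inducible ROR and ROR response element-luciferase; rest 5 hr at 37 C; add compound, then doxycycline; incubate 16 hr; add CellTiter-Glo and read luminescence as ATP-based viability.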
# [18] = biological target: Nuclear receptor ROR-gamma (Homo sapiens) (UniProt P51449); assay: qHTS assay for small molecule antagonists of the retinoid-related orphan receptor gamma (ROR-gamma) signaling pathway (AID 651802); note: nearly all actives have a fitted effect of over 60% in size; note: potency is the fitted concentration of half-maximal effect
# Summary of the method: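 Steps: cells dispensed; compound or DMSO transferred by pin tool; doxycycline added to induce the ROR response element-driven luciferase; plates held 16hr at 37C; ONE-Glo added and luminescence measured.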
# [19] = biological target: Muscarinic acetylcholine receptor M1 (Rattus norvegicus) (UniProt P08482); assay: qHTS Assay for Antagonists of Acetylcholine Muscarinic M1 Receptor: Kinetic Measurement of Intracellular Calcium Response (AID 943); note: nearly all actives have a fitted effect of over 75% in size; note: potency is the fitted concentration of half-maximal effect
# Summary of the method: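 Antagonism is measured as inhibition of the carbachol-evoked calcium rise in CHO cells transfected with rat M1. Cells are dye-loaded, exposed to compound for 10 min, then stimulated with 100 nM carbachol (EC80).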
# [20] = qHTS Assay for Identification of Small Molecule Agonists for Hypoxia Response Element Signaling Pathway (AID 914; active = well fitted activation curve with a large enough effect in the signal ratio, with a control signal flat, not every such curve was filed as active; the % refers to the signal ratio); settings: ME-180 (cervical carcinoma) HRE-bla reporter, beta-lactamase ratio, CoCl2, 17 h; activation: stronger effect = higher value
# Summary of the method: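 Reporter activity (beta-lactamase, CCF4 460nm/530nm ratio) in HRE-bla ME-180 cells is recorded after 17 h compound exposure with EC50 CoCl2 at 37 degrees Celsius. AC50 values come from titration data.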
# Sequence of Peroxisome proliferator-activated receptor delta (Homo sapiens) (Q03181 whole entry, looked up): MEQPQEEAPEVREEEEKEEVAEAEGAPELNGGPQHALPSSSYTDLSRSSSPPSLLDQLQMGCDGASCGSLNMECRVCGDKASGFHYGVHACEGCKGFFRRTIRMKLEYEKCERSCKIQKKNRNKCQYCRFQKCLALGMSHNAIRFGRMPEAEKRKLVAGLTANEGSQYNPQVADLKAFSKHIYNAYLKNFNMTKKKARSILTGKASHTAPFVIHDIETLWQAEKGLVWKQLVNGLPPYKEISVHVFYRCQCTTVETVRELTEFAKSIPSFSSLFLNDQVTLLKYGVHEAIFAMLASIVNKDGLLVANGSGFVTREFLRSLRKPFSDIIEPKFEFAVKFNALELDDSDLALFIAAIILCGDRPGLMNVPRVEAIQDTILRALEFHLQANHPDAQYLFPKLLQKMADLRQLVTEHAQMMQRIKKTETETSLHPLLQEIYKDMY
# Sequence of Nuclear receptor ROR-gamma (Homo sapiens) (P51449 whole entry, looked up): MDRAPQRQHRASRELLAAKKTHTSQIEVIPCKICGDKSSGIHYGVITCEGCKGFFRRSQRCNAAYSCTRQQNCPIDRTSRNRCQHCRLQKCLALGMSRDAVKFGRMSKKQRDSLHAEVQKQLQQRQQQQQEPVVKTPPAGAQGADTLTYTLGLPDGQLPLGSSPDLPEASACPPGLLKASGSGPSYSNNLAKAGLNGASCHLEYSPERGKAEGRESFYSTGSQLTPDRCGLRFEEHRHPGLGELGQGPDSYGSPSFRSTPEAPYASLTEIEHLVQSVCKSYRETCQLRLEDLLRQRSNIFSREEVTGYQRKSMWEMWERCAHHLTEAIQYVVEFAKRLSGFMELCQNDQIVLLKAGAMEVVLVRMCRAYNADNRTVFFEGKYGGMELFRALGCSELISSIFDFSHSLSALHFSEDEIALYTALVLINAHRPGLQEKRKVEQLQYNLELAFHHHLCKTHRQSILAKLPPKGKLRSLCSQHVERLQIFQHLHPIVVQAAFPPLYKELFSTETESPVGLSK
# Sequence of Glucocorticoid receptor (Homo sapiens) (P04150 whole entry, looked up): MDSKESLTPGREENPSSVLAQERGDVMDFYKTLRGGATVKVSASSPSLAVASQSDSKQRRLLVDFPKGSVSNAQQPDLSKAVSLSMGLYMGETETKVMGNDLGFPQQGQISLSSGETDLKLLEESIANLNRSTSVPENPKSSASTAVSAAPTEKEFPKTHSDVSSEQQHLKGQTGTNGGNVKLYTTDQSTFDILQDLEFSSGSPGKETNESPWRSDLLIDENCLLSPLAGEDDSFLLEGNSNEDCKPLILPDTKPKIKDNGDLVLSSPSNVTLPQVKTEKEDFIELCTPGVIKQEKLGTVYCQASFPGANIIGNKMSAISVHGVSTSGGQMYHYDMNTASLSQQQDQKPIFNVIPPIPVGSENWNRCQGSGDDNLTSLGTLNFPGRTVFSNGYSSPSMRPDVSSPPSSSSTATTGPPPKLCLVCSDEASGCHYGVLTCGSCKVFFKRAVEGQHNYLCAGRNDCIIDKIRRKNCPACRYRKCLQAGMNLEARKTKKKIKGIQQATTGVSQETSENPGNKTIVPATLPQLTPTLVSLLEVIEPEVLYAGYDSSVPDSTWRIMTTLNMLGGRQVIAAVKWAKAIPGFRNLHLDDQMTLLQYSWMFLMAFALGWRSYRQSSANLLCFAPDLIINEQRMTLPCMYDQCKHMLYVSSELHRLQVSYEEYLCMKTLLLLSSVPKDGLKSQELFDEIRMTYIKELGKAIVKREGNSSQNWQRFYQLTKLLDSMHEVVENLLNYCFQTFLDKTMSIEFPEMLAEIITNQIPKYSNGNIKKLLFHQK
# Sequence of Muscarinic acetylcholine receptor M1 (Rattus norvegicus) (P08482 whole entry, looked up): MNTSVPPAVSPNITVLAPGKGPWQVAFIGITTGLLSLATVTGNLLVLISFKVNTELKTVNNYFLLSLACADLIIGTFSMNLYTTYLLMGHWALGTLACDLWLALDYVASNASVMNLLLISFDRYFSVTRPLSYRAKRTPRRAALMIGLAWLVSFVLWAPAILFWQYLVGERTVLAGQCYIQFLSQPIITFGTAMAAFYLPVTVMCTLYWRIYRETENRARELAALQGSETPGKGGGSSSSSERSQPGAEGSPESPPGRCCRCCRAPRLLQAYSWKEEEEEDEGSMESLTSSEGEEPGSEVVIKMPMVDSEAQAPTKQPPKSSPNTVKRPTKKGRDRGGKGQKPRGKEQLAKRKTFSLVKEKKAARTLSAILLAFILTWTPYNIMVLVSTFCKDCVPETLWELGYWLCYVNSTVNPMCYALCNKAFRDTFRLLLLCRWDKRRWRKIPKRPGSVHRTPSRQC
smiles,measurement,setting,value
ClC1=C(Cl)C2(Cl)C3C(Cl)C=CC3C1(Cl)C2(Cl)Cl (centres undefined),Potency,[1],inactive
same,max response,[2],-19.5%
same,Potency,[3],inactive
O=C(O)COc1ccc(Cl)cc1Cl,outcome,[4],inactive
same,outcome,[5],inactive
same,Potency,[6],inactive
same,Potency,[7],inactive
same,Potency,[8],inactive
same,Potency,[9],inactive
same,Potency,[10],inactive
same,Potency,[11],inactive
same,Potency,[12],inactive
same,Potency,[13],inactive
same,Potency,[14],inactive
same,Potency,[15],inactive
same,Potency,[16],inactive
same,Potency,[17],inactive
C=CCc1ccc2c(c1)OCO2,outcome,[4],inactive
same,outcome,[5],inactive
same,Potency,[6],inactive
same,Potency,[7],inactive
same,Potency,[8],inactive
same,Potency,[9],inactive
same,Potency,[10],inactive
same,Potency,[11],inactive
same,Potency,[12],inactive
same,Potency,[13],inactive
same,Potency,[14],inactive
same,Potency,[15],inactive
same,Potency,[16],inactive
same,Potency,[18],inactive
CNC(=O)O/N=C/C(C)(C)SC,outcome,[4],inactive
same,outcome,[5],inactive
same,Potency,[7],inactive
same,Potency,[8],inactive
same,Potency,[9],inactive
same,Potency,[10],inactive
same,Potency,[11],inactive
same,Potency,[12],inactive
same,Potency,[13],inactive
same,Potency,[14],inactive
same,Potency,[15],inactive
same,Potency,[16],inactive
same,Potency,[1],inactive
same,max response,[2],-48.7% and -22%
same,Potency,[3],inactive
same,Potency,[18],inactive
same,Potency,[17],inactive
c1ccc(N=Nc2ccccc2)cc1,Potency,[6],inactive
same,Potency,[7],inactive
same,Potency,[8],inactive
same,Potency,[9],inactive
same,Potency,[10],inactive
same,Potency,[11],inactive
same,Potency,[12],inactive
same,Potency,[13],inactive
same,Potency,[14],inactive
same,Potency,[15],inactive
same,Potency,[16],inactive
same,Potency,[1],inactive
same,Potency,[18],inactive
same,Potency,[17],inactive
ClC1=C(Cl)C2(Cl)C3C4C=CC(C4)C3C1(Cl)C2(Cl)Cl (centres undefined),Potency,[6],39.8 µM (active)
same,Potency,[18],23.7 µM (active)
CS(=N)(=O)CC[C@@H](N)C(=O)O (some centres undefined),Potency,[19],inactive
COc1ccc(NC(=O)N2CCC3(CC2)CCN(C(=O)Oc2ccccc2)CC3)cc1,activation,[20],-18.1% (inactive)
COc1ccc(OC)c([C@H](O)[C@H](C)N)c1,Potency,[19],inactive
C[C@@]12CC[C@H]3[C@@H](CC[C@@H]4C[C@H]5S[C@H]5C[C@]43C)[C@H]1CC[C@H]2O,activation,[20],1.68% (inactive)
NC[C@H](O)c1ccc(O)cc1,Potency,[19],inactive
CCC[C@@](C)(COC(N)=O)COC(=O)NC(C)C,activation,[20],-3.35% (inactive)
CC(C)[C@@]1(NC(=O)[C@@H]2C[C@H]3c4cccc5[nH]cc(c45)C[C@@H]3N(C)C2)O[C@]2(O)[C@H]3CCCN3C(=O)CN2C1=O,activation,[20],9.33% (inactive)
CNC(=O)N(C)c1nnc(C(C)(C)C)s1,max response,[2],22%
same,Potency,[3],inactive
CC(C)N(CC[C@@](C(N)=O)(c1ccccc1)c1ccccn1)C(C)C,Potency,[19],4.47 µM (active) and 3.98 µM (active)
